Assay results published in PubChem BioAssay AID1063 (University of Pittsburgh Molecular Library Screening Center, 2008).
Screen size: about 200,000 compounds; about 18,000 (9%) were called active. No stated cut-off is given here; in the data, active means inhibition above about 50%; inactive means the rest. The entries come from a sample that favours actives as a whole.

Assay: Leishmania major promastigote growth inhibition, primary screen (AID 1063);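 further: promastigotes grown with compound for 44 hours at 28 °C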
Conditions: Leishmania major promastigotes, resazurin fluorescence viability; at 10 µM; active compounds read high
For `COc1ccc(-c2n[nH]c(C)c2-c2ccc(OC)c(OC)c2)c(O)c1`, the inhibition was 4.64% (inactive).
For `Clc1ccc(-c2csc(-c3ccncc3)n2)cc1`, the inhibition was 5.86% (inactive).
For `COC(=O)Cn1c2ccc(C)cc2c2nc(C)sc21`, the inhibition was -6.29% (inactive).
For `Cc1ccc(SCCC(=O)NC(C(C)C)C(C)C)cc1`, the inhibition was 59.5% (active).
In the case of `COc1cccc(-c2nnc(NC(=O)c3ccc(S(=O)(=O)N(CC(C)C)CC(C)C)cc3)o2)c1`, the inhibition is reported as 100% (active).
For `Cc1ccc(-n2ncc3c2ncn2nc(-c4ccco4)nc32)c(C)c1`, the inhibition was -2.03% (inactive).
For `CN(C)c1ccc(/C=C2\NC(=S)N(Cc3ccccc3)C2=O)cc1`, the inhibition was 96.8% (active).
In the case of `O=C(Nc1ccccc1)Nc1ccccc1C(=O)NCc1ccco1`, the inhibition is reported as 4.53% (inactive).
In the case of `O=C1COc2ccc(C(=O)COC(=O)c3cccnc3Cl)cc2N1`, the inhibition is reported as 11% (inactive).
In the case of `COC(=O)c1ccc(NCC(=O)N2CCCCCC2)cc1`, the inhibition is reported as -4.15% (inactive).
For `CCN1CCN(Cc2c(O)ccc3c(=O)c(-c4ccc(OC)c(OC)c4)c(C(F)(F)F)oc23)CC1`, the inhibition was 99.8% (active).
With `CN(C)CCn1c(=S)[nH]c2ccc(Cl)cc2c1=O` the inhibition was 1.3% (inactive).
For `CC1CCCCN1S(=O)(=O)c1ccc(C(=O)Nc2nnc(-c3cccs3)o2)cc1` (stereo unspecified), the inhibition was 99.6% (active).
With `COc1ccc(C)cc1NC(=O)NCc1ccccn1` the inhibition was -9.22% (inactive).
In the case of `CCOc1ccc(OCc2cccc(C(=O)N(CC)CC)c2)cc1`, the inhibition is reported as 0.53% (inactive).
In the case of `COc1ccc(C2=NN(c3ccccc3)C(c3cccs3)C2)cc1` (stereo unspecified), the inhibition is reported as 44.3% (inactive).
In the case of `O=[N+]([O-])c1ccc(Sc2n[nH]c(-c3ccco3)n2)nc1`, the inhibition is reported as 4.36% (inactive).
With `O=C(CN1CCN(c2nc(-c3ccccc3)cs2)CC1)NCc1ccc2c(c1)OCO2` the inhibition was 1.96% (inactive).
For `Cc1cccc(NC(=O)Nc2nnc(-c3ccccc3)o2)c1`, the inhibition was 15.9% (inactive).
With `COc1ccc(-c2nn(-c3ccccc3)cc2/C=C\C(=O)Nc2ccc(C(=O)O)cc2)cc1` the inhibition was -5.87% (inactive).
In the case of `O=C(O)COc1ccc(/C=N/O)cc1Br`, the inhibition is reported as -4.34% (inactive).
For `O=c1oc(/C=C/c2ccccc2)nc2ccccc12`, the inhibition was 1.06% (inactive).
With `CN(C)C(=O)c1cccn(Cc2cccc(C(F)(F)F)c2)c1=O` the inhibition was -8.4% (inactive).
For `Cc1ccc(S(=O)(=O)N2CCOCC2)cc1C(=O)OC1CCCCC1=O` (stereo unspecified), the inhibition was 1.9% (inactive).
For `COc1ccc(NC(=O)c2cccc(NC(=O)c3ccco3)c2)c(OC)c1`, the inhibition was 99.3% (active).
In the case of `COc1ccc(C(=O)Nc2ccc(S(=O)(=O)NC(C)C)cc2)cc1`, the inhibition is reported as -3.72% (inactive).
For `CCOC(=O)c1oc2c(CN3CCN(CCO)CC3)c(O)c(CC)cc2c(=O)c1-c1nc2ccccc2s1`, the inhibition was -5.26% (inactive).
With `CC(CNC(=O)c1ccc(N)cc1)NC(=O)c1ccc(N)cc1` (stereo unspecified) the inhibition was -1.57% (inactive).
In the case of `COc1cccc(/C=C/C(=O)Nc2ccc3c(c2)OCCO3)c1`, the inhibition is reported as 13.7% (inactive).
With `CC1CN(C2CCN(C(=O)COc3ccccc3)CC2)CC(C)O1` (stereo unspecified) the inhibition was 88.1% (active).
With `O=c1[nH]n2c(-c3ccccc3)nc(O)c2c2ccccc12` the inhibition was -6.91% (inactive).
